The results in this text go back to PubChem BioAssay (NCATS).

SMILES strings stand for the structures. Values joined by “and” are separate entries in the source; they are usually repeats but may differ in a detail not shown here. Equal entries are not always repeated. Inconclusive results are not listed. Some compounds were tested as several samples or in several runs, with calls that do not always agree. Active and inactive are the calls of the source. Calls come from the whole dose curve.
Potency is the fitted concentration of half-maximal effect.

Cytochrome P450 1A2 (Homo sapiens), sequence (P05177 whole entry, looked up): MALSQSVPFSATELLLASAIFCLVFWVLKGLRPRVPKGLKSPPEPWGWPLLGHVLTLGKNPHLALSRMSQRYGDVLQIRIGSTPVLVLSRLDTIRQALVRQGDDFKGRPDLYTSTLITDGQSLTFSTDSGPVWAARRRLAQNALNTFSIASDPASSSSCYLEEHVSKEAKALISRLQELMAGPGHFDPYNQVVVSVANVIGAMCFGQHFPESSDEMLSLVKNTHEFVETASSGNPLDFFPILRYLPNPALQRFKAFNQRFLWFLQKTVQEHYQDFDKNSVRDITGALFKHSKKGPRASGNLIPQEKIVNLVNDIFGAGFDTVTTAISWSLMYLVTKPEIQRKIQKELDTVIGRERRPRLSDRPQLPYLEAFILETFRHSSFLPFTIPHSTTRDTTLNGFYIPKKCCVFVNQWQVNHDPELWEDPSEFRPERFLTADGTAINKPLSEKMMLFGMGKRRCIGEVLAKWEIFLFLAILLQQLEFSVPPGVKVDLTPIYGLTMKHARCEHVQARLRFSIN

The target in the assay is Cytochrome P450 1A2 (Homo sapiens) (UniProt P05177). The assay is described as follows: p450-cyp1a2 (AID 410).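 For activity change, negative = inhibition: -100% = full effect of reference inhibitor.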 The conditions noted are these: recombinant CYP1A2, luciferin-ME demethylation, luminescence; series mostly up to 57 µM; activity change, negative = inhibition: at the top concentration. Here is the method:
The P450 gene superfamily is involved in metabolism and the clearance of xenobiotics. This assay used human CYP1A2 to measure the demethylation of luciferin 6' methyl ether (Luciferin-ME; Promega-Glo) to luciferin. The luciferin is then measured by luminescence after the addition of a luciferase detection regeant. Luciferin-ME concentration in the assay was equal to its Km for CYP1A2.
NCGC Assay Protocol Summary:
Two uL of enzyme and substrate mix (final concentrations: 20nM CYP1A2, 100uM Luciferin-ME, 100mM KPO4) were dispensed into a white, solid bottom 1536-well microtiter plate. 23nL of compound was transferred by a pin tool. The plate was incubated at room temperature for 10 min. Two uL of an NADPH regeneration solution (Promega supplied reagent) was dispensed and the reaction was allowed to continue for 60 min at room temperature. Then the reaction was stopped by reconstituted detection reagent. After another 20 min of incubation the plate was read on the ViewLux (Perkin Elmer) at 60 sec exposure and 2x2 binning. This protocol was carried out with Promega-Glo reagents and further information can be found at http://www.promega.com/tbs/tb325/tb325.pdf. Data were normalized to the to AC100 inhibition (57 uM furafylline).
For `N#CC(C#N)=Cc1ccc([N+](=O)[O-])c(O)c1`, the Potency was 31.6 µM (active).
Same read-out and setting: as for `Oc1ccc2c3c1O[C@H]1c4c(c5ccccc5n4Cc4ccccc4)C[C@]4(O)[C@H](C2)N(CC2CC2)CC[C@@]314`, the figure is 31.6 µM (active).
`CC(=O)O[C@@H]1CN2CCC1CC2`: the “activity change, negative = inhibition” value was -10.4% (inactive).
Regarding `COc1cccc2c1cc([N+](=O)[O-])c1c(C(=O)O)cc3c(c12)OCO3`, the Potency was 31.6 µM (active).
Turning to `NC[C@H](CP(=O)(O)O)c1ccc(Cl)cc1`, the “activity change, negative = inhibition” value is -5.6% (inactive).
As for `N[C@@H](Cn1ccc(=O)n(Cc2ccc(C(=O)O)cc2)c1=O)C(=O)O`, the “activity change, negative = inhibition” value was -15.7% (inactive).
As to `N[C@@]1(C(=O)O)CC[C@H](C(=O)O)C1`, the Potency result is “inactive”.
Still for that read-out and setting: as for `O=C1NCN(c2ccccc2)C12CCN(C[C@H]1COc3ccccc3O1)CC2`, the figure is 12.6 µM (active); as for `C[C@H](N)Cc1c[nH]c2ccc(OCc3cccs3)cc12`, 1.58 µM (active) and 126 nM (active).
For the molecule `C=C(C)CN1CC[C@@]23c4c5ccc(O)c4O[C@H]2c2[nH]c4ccccc4c2C[C@]3(O)[C@@H]1C5`, the “activity change, negative = inhibition” value is -16.9% (inactive).
Still for that read-out and setting: next, `CNCCc1cnc[nH]1`: -22.6% (inactive); `CP(=O)(O)CCCN`: -5.1% (inactive).
In the case of `Fc1ccc(C(OCCN2CCN(C/C=C\c3ccccc3)CC2)c2ccc(F)cc2)cc1`, the Potency was 31.6 µM (active).
Same read-out and setting: as for `c1cncc([C@@H]2CCCCN2)c1`, the figure is 5.01 µM (active) and inactive.
Take `COc1cc(CCN)ccc1O`: the “activity change, negative = inhibition” value was -19.4% (inactive).
With `COc1ccc(C[C@H]2NC[C@H](O)[C@@H]2OC(C)=O)cc1`, the “activity change, negative = inhibition” value was -31.9% (inactive).
In the case of `Cn1cc(C(=O)C(=O)N[C@H]2CN3CCC2CC3)c2ccccc21`, the Potency was 15.8 µM (active).
On to `CC(=O)N1CC[N+](C)(C)CC1`, for which the “activity change, negative = inhibition” value is -23.4% (inactive).
With `COC(=O)c1cc2c(cn1)[nH]c1ccccc12`, the Potency was 0.631 µM (active).
With `CCC[C@@H]1CC2=CC(=O)CC[C@]2(C)[C@@H]2CC[C@@]3(C)[C@H](CC[C@]3(O)CCC(=O)O)[C@H]12`, the “activity change, negative = inhibition” value was -1.1% (inactive).
As for `C[C@@H](C(=O)OC1C[C@H]2CC[C@@H](C1)N2C)c1ccc(Br)cc1` (stereo not given in full), the Potency is 39.8 µM (active).
As to `CC(C)(C)c1o[nH]c(=O)c1C[C@H](N)C(=O)O`, the Potency entry is “inactive”.
On the same count and under the same terms, next, `C[C@@H](N)Cn1ccc2cc(F)c(Cl)cc21`: 0.0501 µM (active).
For the molecule `C/C(=C\C=C/[C@@H](C)C(=O)O)[C@H]1CN[C@H](C(=O)O)[C@@H]1CC(=O)O`, the “activity change, negative = inhibition” value was -14.8% (inactive).
On the same count and under the same terms, next, `COc1ccc(CNC(=O)/C=C\c2ccc3[nH]cc(CCN(C)C)c3c2)cc1`: -6% (inactive).
As for `Oc1ccc2c3c1O[C@H]1c4[nH]c5ccccc5c4C[C@]4(O)[C@H](C2)N(CC2CC2)CC[C@@]314`, the Potency result was “inactive and 39.8 µM (active)”.
Still for that read-out and setting: as for `CN1CCN(c2ccc3ccccc3n2)CC1`, the figure is 10 µM (active) and 3.16 µM (active).
The same measure, in the same setting: as for `NC[C@@H](CC(=O)O)c1ccc(Cl)cc1`, the entry is “inactive”.
Take `C[C@H](N)Cc1c[nH]c2ccc(O)cc12`: the “activity change, negative = inhibition” value was -15.7% (inactive).
As to `CN(C(=O)Cc1ccc(Cl)c(Cl)c1)[C@H](CN1CCCC1)c1ccccc1`, the Potency is 31.6 µM (active).
Take `C=C1[C@@H](O)C2C=CC[C@H](C)C(=O)[C@@](C)(O)C=C[C@@H](OC(C)=O)[C@@]23C(=O)N[C@H](Cc2ccccc2)[C@@H]3[C@@H]1C` (stereo not given in full): the “activity change, negative = inhibition” value was -13% (inactive).
`NC(=NCCc1ccc(I)cc1)SCCCc1cnc[nH]1`: the Potency was 15.8 µM (active).
As for `CC[C@]1(C2=NCCN2)Cc2ccccc2O1`, the “activity change, negative = inhibition” value was -6% (inactive).
Same read-out and setting: next, `CC1=C(O)C(=O)[C@H]2O[C@@H]2C1=O`: -9.2% (inactive); `CN(C)Cc1c[nH]c2ccccc12`: -20.8% [at 25.6 µM] (inactive); `CN1[C@@H]2CC[C@H]1CC(O[C@@H](c1ccccc1)c1ccc(Cl)cc1)C2` (stereo not given in full): -6.5% (inactive).
Regarding `CN1C(=O)CCS(=O)(=O)[C@H]1c1ccc(Cl)cc1`, the Potency result was “inactive”.
On the same count and under the same terms, as for `C/C(O)=C(/C#N)C(=O)Nc1cc(Br)ccc1Br`, the figure is 5.01 µM (active) and 2.51 µM (active).
In the case of `Clc1ccc([C@@H]2C[C@H]3CC[C@@H]2N3)cn1`, the “activity change, negative = inhibition” value is -20.5% (inactive).
`O=C(O)c1ccccc1-c1c2cc(Br)c(=O)cc-2oc2[c]([Hg])c(O)c(Br)cc12`: the Potency was 15.8 µM (active).
